# High-throughput results from PubChem.
# IDE exosite FP – exo-site inhibitors of human IDE, primary screen, biochemical, fluorescence anisotropy, probe displacement; purified IDE, FL-6b probe fluorescence polarization; hits give low values; z-score at 20 µM; Insulin-degrading enzyme (Homo sapiens), P14735; AID 1259349, 2017; 17,000 compounds, 6.3% hits;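 active = z-score of -3 or lower, meaning strong loss of probe binding signal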;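 also: His-tagged human IDE residues 42-1019 made in E. coli with 30 nM FL-6b probe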
# * hit, by the source's call; ! = not active in a repeat. This is one part of a sample in which hits are shown more often than they occur.
SMILES,IDE exosite FP
O=C(C1CCCCC1)N1CC(=O)N2[C@@H](CO)[C@@H](c3ccc(-c4ccccc4F)cc3)[C@@H]2C1,-1.4
O=C(Nc1cccc(F)c1)N1CC(=O)N2[C@H](CO)[C@H](c3ccc(C#CC4CC4)cc3)[C@H]2C1,2.1
O=C(Nc1ccccc1)N1CCCCN2[C@H](CO)[C@@H](c3ccc(C#Cc4ccccc4)cc3)[C@@H]2C1,-0.7
CC(C)C#Cc1ccc([C@@H]2[C@@H](CO)N3CCCCN(C(=O)NC(C)C)C[C@@H]23)cc1,1.1
Cc1ccc(S(=O)(=O)N2C[C@@H]3N[C@H](C2)C3c2ccc(/C=C/c3ccccc3)cc2)cc1 (stereo not given in full),4.2
O=C(C[C@H]1C[C@H]2c3cc(NC(=O)C4CCC4)ccc3O[C@H]2[C@H](CO)O1)NC1CCCC1,0.6
O=C(NC1CCCC1)N1CCCCN2[C@H](CO)[C@H](c3ccc(-c4ccncc4)cc3)[C@@H]2C1,4.7
CN(C)C(=O)c1ccc(-c2ccc([C@H]3[C@@H](C#N)N[C@@H]3CO)cc2)cc1,2.4
COc1ccccc1-c1ccc([C@H]2[C@H](CO)N3CCCCN(C(=O)c4cccnc4)C[C@@H]23)cc1,-1.3
COc1ccc(NC(=O)N2CCCCN3[C@H](CO)[C@H](c4ccc(-c5ccccc5C)cc4)[C@H]3C2)cc1,-4.3*
O=C1CN(Cc2ccc(F)cc2)C[C@@H]2[C@@H](c3ccc(-c4cccnc4)cc3)[C@@H](CO)N12,-0.31
O=C(C[C@@H]1CC[C@@H]2[C@H](COC[C@H](O)CN2S(=O)(=O)c2ccccc2)O1)NCC1CCCCC1,-0.26
COc1ccccc1CN1C[C@@H]2N[C@H](C1)C2c1ccc(-c2ccccc2OC)cc1 (stereo not given in full),-10*
CCS(=O)(=O)N1CCCCN2[C@H](CO)[C@H](c3ccc(-c4ccccc4)cc3)[C@H]2C1,0.63
N#Cc1ccc(-c2ccc(C3[C@@H]4CN(C(=O)C5CCOCC5)C[C@H]3N4)cc2)cc1 (stereo not given in full),1.9
COc1ccc(NC(=O)N2CC[C@@H]3[C@H]2c2cc(C4=CCCCC4)ccc2N(C)[C@H]3CO)cc1,-0.061
CCC(=O)N1CC(=O)N2[C@@H](CO)[C@H](c3ccc(-c4cccnc4)cc3)[C@@H]2C1,1.4
CO[C@H]1CN(C)C(=O)c2ccc(NC(=O)C3CC3)cc2OC[C@@H](C)N(C(C)=O)C[C@@H]1C,-1.6
CC(C)C#Cc1ccc([C@@H]2[C@@H](CO)N3C(=O)CN(C(=O)C4CCCCC4)C[C@@H]23)cc1,0.12
O=C(Nc1cccc(F)c1)N1CC(=O)N2[C@@H](CO)[C@H](c3ccc(C#CCC4CCCC4)cc3)[C@@H]2C1,1.4
COCC(=O)N1CCCCN2[C@H](CO)[C@@H](c3ccc(C#Cc4ccccc4)cc3)[C@H]2C1,-7.1*
Cn1cnc(S(=O)(=O)N2CCCCN3[C@@H](CO)[C@H](c4ccc(-c5cccc(F)c5)cc4)[C@@H]3C2)c1,2.1
CN(C)C(=O)c1ccc(-c2ccc([C@H]3[C@@H](C#N)N(C(=O)C4CCCCC4)[C@H]3CO)cc2)cc1,0.81
Cc1ccccc1-c1ccc([C@@H]2[C@H](CO)N3CCCCN(S(C)(=O)=O)C[C@@H]23)cc1,-10*
COc1ccc(NC(=O)N2CC(=O)N3[C@H](C2)[C@@H](c2ccc(-c4ccc(C)cc4)cc2)[C@@H]3CO)cc1,-0.67
SMILES,IDE exosite FP
CCCC#Cc1ccc2c(c1)O[C@@H](CN(C)Cc1ccccn1)[C@@H](C)CN([C@H](C)CO)S2(=O)=O,-0.89
CC(C)CC#Cc1ccc([C@@H]2[C@@H](CO)N3CCCCN(S(=O)(=O)c4ccc(F)cc4)C[C@@H]23)cc1,4.3
COc1ccccc1C#Cc1ccc([C@H]2[C@H](C#N)N(C(=O)C3CCCCC3)[C@H]2CO)cc1,-6.3*
CN1C(=O)c2cc(NC(=O)Cc3cccs3)ccc2OC[C@H]2O[C@H](CC(=O)NCC3CCCCC3)CC[C@@H]21,-1.6
O=C(c1ccccc1)N1CC(=O)N2[C@@H](CO)[C@@H](c3ccc(C#Cc4ccccc4)cc3)[C@@H]2C1,-9.1*
O=C(Nc1ccc(F)cc1)N1CCCCN2[C@H](CO)[C@H](c3ccc(C4=CCCCC4)cc3)[C@@H]2C1,2.5
CCCC#Cc1ccc([C@@H]2[C@@H](CO)N3CCCCN(S(C)(=O)=O)C[C@@H]23)cc1,3.7
COc1ccc2c3c(n(C)c2c1)[C@@H](CO)N(C(=O)Nc1cccc(F)c1)CC31CN(Cc2nccs2)C1,0.78
COc1ccc2c3c([nH]c2c1)[C@@H](CO)N(C(C)=O)CC31CCN(C(C)=O)CC1,1.2
COc1cccc(CN2C[C@@H]3N[C@H](C2)C3c2ccc(-c3ccccc3F)cc2)c1 (stereo not given in full),-5.1*!
O=C(C[C@H]1CC[C@H]2NC[C@@H](O)COC[C@@H]2O1)Nc1ccc(-c2ccccc2)cc1,-1.2
CCCC#Cc1ccc([C@@H]2[C@H]3CN(Cc4ccncc4)CCCCN3[C@H]2CO)cc1,-0.54
COc1ccc2c3c([nH]c2c1)[C@H](CO)N(C(=O)Nc1ccc(F)cc1)CC31CCN(C(=O)Cc2ccncc2)CC1,1.2
C/C=C/c1ccc([C@H]2[C@H](CO)N3C(=O)CN(Cc4ccc(C)cc4)C[C@@H]23)cc1,-5*
COCC(=O)Nc1ccc2c(c1)C(=O)N(C)[C@@H]1CC[C@H](CC(=O)N3CCc4ccccc4C3)O[C@@H]1CO2,-1.9
Cc1cccc(S(=O)(=O)N2CCCCN3[C@H](CO)[C@@H](c4ccc(-c5cccnc5)cc4)[C@@H]3C2)c1,-3.7*
COc1cccc(-c2ccc3n(c2=O)C[C@@H]2[C@@H](CO)[C@H](C(=O)NC4Cc5ccccc5C4)N[C@H]32)c1,1.4
N#C[C@H]1[C@H](c2ccc(-c3ccccc3F)cc2)[C@@H](CO)N1C(=O)C1CC1,-4.5*
CC(C)C#Cc1ccc([C@@H]2[C@H](CO)N3C(=O)CN(C(=O)NC4CCCC4)C[C@@H]23)cc1,-1.4
Cc1ccccc1S(=O)(=O)N1[C@H](CO)[C@@H](c2ccc(C#CC3CCCCC3)cc2)[C@@H]1C#N,1.9
COc1cccc(C#Cc2ccc([C@H]3[C@H]4CN(C(=O)Cc5ccccc5)CC(=O)N4[C@H]3CO)cc2)c1,-1.8
COc1cccc(C#Cc2ccc([C@@H]3[C@@H](C#N)N(C(=O)C4CCCCC4)[C@H]3CO)cc2)c1,2.4
OC[C@@H]1[C@H](c2ccc(-c3ccccc3)cc2)[C@H]2CN(CCC(F)(F)F)CCCCN12,2.4
COc1ccc(-c2ccc([C@@H]3[C@@H](CO)N4CCCCN(C(=O)NC(C)C)C[C@@H]34)cc2)cc1,-4.1*
O=C(Cc1cccnc1)N1CC(=O)N2[C@H](CO)[C@@H](c3ccc(-c4cccc(F)c4)cc3)[C@@H]2C1,-3.4*
O=C(c1ccccn1)N1CC(=O)N2[C@H](CO)[C@@H](c3ccc(C#CCc4ccccc4)cc3)[C@@H]2C1,-0.0049
C[C@@H](NC(=O)C[C@H]1CC[C@H]2[C@@H](COC[C@@H](O)CN2C(=O)Nc2cccc(Cl)c2)O1)c1ccccc1,0.53
O=C(C1CCC1)N1CC(=O)N2[C@@H](CO)[C@@H](c3ccc(C4=CCCCC4)cc3)[C@@H]2C1,-3.9*
